ChEMBL document CHEMBL3988442, “University of Dundee, Small-Polar-MMV Screening Library” (2021)
In all, about 48,000 compounds went through this assay and about 13,000 (27%) showed an effect of 50% or more. This is one part of the list.

test system: Wolbachia pipientis; experiment: Anti-Wolbachia Cell-Based Screen; format: functional; design: scale not given: in the data most compounds retested in dose-response had high values; details: 5 µM

Structure (SMILES)	Percent Effect
CN1C(=O)C2(CCN(Cc3cccnc3)CC2)c2cccc(F)c21.Cl	9.194%
CCOC(=O)[C@@H]1[C@@H](c2ccccc2)CN2CCNC[C@H]12	118.8%
Cc1cccc(CN2CC[C@@H]3[C@@H]2CCN3C(=O)c2ccno2)n1.O=C(O)C(F)(F)F.O=C(O)C(F)(F)F	-0.9424%
Cc1cc(CN2C[C@@H]3COC[C@]3(c3nnc(C)o3)C2)no1	12.18%
Cc1cc(N(C)C)nc(N2CCCC2c2cccnc2)n1 (configuration not stated)	6.252%
Cc1ccccc1-n1cc(C2=CCN(CCn3cc[nH]c3=O)CC2)cn1	20.16%
Cc1nn(CCNC(C)Cn2ccnc2)c(C)c1Cl (configuration not stated)	-2.201%
CCOc1ccc(-c2cc(CCN)ccc2OC)cc1	7.711%
CCS(=O)(=O)N1CCC2(C1)C(=O)N(C)CCN2Cc1ccncc1.O=C(O)C(F)(F)F.O=C(O)C(F)(F)F (configuration not stated)	-0.1551%
CN(C)C(=O)CN1CCCC12CCCN(c1ncc(F)cn1)C2.O=C(O)C(F)(F)F (configuration not stated)	0.08141%
CCCS(=O)(=O)N1CCOC2(CCCN(Cc3ccccn3)C2)C1.O=C(O)C(F)(F)F (configuration not stated)	106.1%
CC(Cn1ccnc1)NS(=O)(=O)c1ccc(C#N)c(Cl)c1 (configuration not stated)	2.375%
O=C(O)C(F)(F)F.O=C([C@@H]1C[C@@H]2CCN(Cc3ccccn3)C[C@H]2O1)N1CCCO1	-15.19%
Fc1cnc(N2CCC3(CC2)CN(Cc2cccs2)CCO3)nc1.O=C(O)C(F)(F)F.O=C(O)C(F)(F)F	98.63%
Cc1ccc(CN2CC[C@@H]3[C@@H]2CCN3C(=O)Cc2cccs2)o1.O=C(O)C(F)(F)F	90.39%
COCc1cncc2c1CCN(Cc1ccccn1)C2.O=C(O)C(F)(F)F.O=C(O)C(F)(F)F.O=C(O)C(F)(F)F	9.224%
Cc1cnc(N2C[C@H]3CCN(CC4CC4)C[C@@H]3C2)nc1.O=C(O)C(F)(F)F	6.173%
CC1CN(C)CCN1C(=O)COc1cccc(Oc2ccccn2)c1 (configuration not stated)	82.16%
Cl.O=C(N[C@H]1CN[C@H]2CCCO[C@H]21)c1ccno1	-7.03%
O=C(Nc1cccnc1)[C@H]1C[C@@H]2CCN(Cc3nccs3)C[C@@H]2O1.O=C(O)C(F)(F)F.O=C(O)C(F)(F)F	21.14%
CN(C)c1ncc2c(n1)C1(CCN(Cc3ccccc3)C1)COC2.O=C(O)C(F)(F)F (configuration not stated)	-5.323%
COCCN1CCC2(COCc3cnc(N(C)C)nc32)C1.O=C(O)C(F)(F)F (configuration not stated)	1.083%

Structure (SMILES)	Percent Effect
CC(C)N1CCc2c(CN(C)Cc3ccco3)cncc2C1.Cl.Cl.Cl	5.952%
O=C(O)C(F)(F)F.O=C(O)C(F)(F)F.O=C1CO[C@@H]2CN(Cc3cccs3)C[C@H]2N1Cc1ccncc1	-4.405%
CN(C)c1nccc(N2CCO[C@H]3CN(Cc4ccco4)C[C@H]32)n1	68.55%
Cc1noc(C)c1CN1C(=O)[C@H]2CC[C@@H]1CN(Cc1cscn1)C2	-52.5%
CC[C@H](N)Cn1nc(-c2cccs2)oc1=O.Cl	-4.464%
Fc1cccc(CN2C[C@@H]3CN(c4ncccn4)C[C@@H]3C2)c1.O=C(O)C(F)(F)F.O=C(O)C(F)(F)F	102.6%
CN(CCc1ccc(F)cc1)Cc1nc2c(cnn2C)c(=O)[nH]1	17.64%
CCc1ccc2ncn(Cc3ncc[nH]3)c(=O)c2c1	108.2%
CC(Cc1c(F)cccc1F)NC(=O)CSCC(N)=O (configuration not stated)	-4.817%
CCN1C(=O)C2(CCN(CCN(C)C)CC2)c2ccccc21.O=C(O)C(F)(F)F.O=C(O)C(F)(F)F	97.23%
O=C(O)C(F)(F)F.O=C(O)C(F)(F)F.c1cnc2c(c1)CN(C1CCOC1)CCN2CC1CC1 (configuration not stated)	-0.9537%
COc1cc(N2CC[C@@H]3OCCN(C)[C@H]3CC2)ncn1	94.65%
COCCN1CCO[C@@H]2CN(Cc3ccccn3)C[C@@H]2C1.O=C(O)C(F)(F)F.O=C(O)C(F)(F)F.O=C(O)C(F)(F)F	-10.28%
CC[C@@H]1N(Cc2ccccn2)CCC[C@]12CCC(=O)N2CCOC	95.06%
Cc1cccc(CN2CC[C@H]3OCC[C@@]3(C(=O)N3CCCO3)C2)n1.O=C(O)C(F)(F)F.O=C(O)C(F)(F)F	104.8%
CCN1C(=O)C2(CCCCC2)NC12CCSCC2	-2.409%
CC(C)N1CCN(C)C2(CCN(C(=O)c3ccnnc3)CC2)C1=O	-6.646%
CCN1CCN(C)C(=O)C12CCN(C(=O)Cc1ccccn1)CC2.O=C(O)C(F)(F)F	105.5%
O=C(NCc1ccccn1)[C@@]12CCO[C@@H]1CCN(C1CCCC1)C2.O=C(O)C(F)(F)F.O=C(O)C(F)(F)F	86.28%
CCS(=O)(=O)N[C@@H]1CN(Cc2cc(C)on2)C[C@@H]2CCCO[C@@H]21.O=C(O)C(F)(F)F	-1.229%
CCOCCNC1(c2ccc(Cl)cc2)CCOCC1	-4.765%
CCc1ncc(CN2C[C@H]3CC[C@@H]2CN(C(=O)C2CCC2)C3)cn1	-5.818%

Structure (SMILES)	Percent Effect
O=C(O)C(F)(F)F.O=C(O)C(F)(F)F.O=C1N(c2ccsc2)CCC12CCCN(Cc1ccccn1)C2 (configuration not stated)	2.891%
O=C(O)C(F)(F)F.O=C(O)C(F)(F)F.O=C1CC2(CCN(Cc3cccnc3)C2)CN1c1cncnc1 (configuration not stated)	-5.386%
Cc1cccc(CN2CCO[C@H]3[C@H](Oc4ccccn4)CC[C@@H]32)n1.O=C(O)C(F)(F)F.O=C(O)C(F)(F)F.O=C(O)C(F)(F)F	-5.124%
O=C1[C@H]2CN(C3CCOCC3)C[C@H]2CN1Cc1cccnc1	-4.896%
Cc1ncsc1CN1CC[C@H]2C[C@H](c3ccncn3)O[C@@H]2C1	-3.058%
NCC1(c2cccc(F)c2)CCOCC1	-10.48%
O=C(Cc1ccc(CO)cc1)N1CCN(CC2CC2)[C@@H]2CS(=O)(=O)C[C@@H]21	-14.38%
CN1CCN(C(=O)c2cn(Cc3ccccc3)c3ncccc23)CC1	129.1%
CCNC(=O)CN1CCSC2(CCCCC2)C1	-30.52%
Cc1ccc2c(n1)N(C)CCN(Cc1cnn(C)c1)C2	75.85%
CCCn1cc(C(=O)NCCCC(N)=O)c2ccccc21	15.02%
O=C(Nc1cccnc1)[C@H]1CO[C@H]2CCNC[C@H]2C1.O=C(O)C(F)(F)F.O=C(O)C(F)(F)F	99.23%
Cc1cc(CN2CC[C@H]3OCC[C@@]3(C(=O)N3CCOCC3)C2)no1	107.8%
O=C(c1cnc(-c2ccccc2)s1)N1CCC2(CC1)OCCO2	-4.517%
Cc1cc(C)c(CNCC(O)c2ccc(F)c(F)c2)c(C)c1.Cl (configuration not stated)	6.678%
CC(C)c1nccc([C@H]2C[C@@H]3CCN(Cc4ccoc4)C[C@H]3O2)n1	-1.768%
O=C(O)CC(O)(CC(=O)O)C(=O)O.O[C@@]1(c2ccccn2)CC[C@H]2CN(Cc3ccccn3)C[C@H]21	115.3%
Cc1noc(C)c1CN1C[C@@H]2C[C@H](C(=O)NCC3CC3)N(C)[C@@H]2C1.O=C(O)C(F)(F)F.O=C(O)C(F)(F)F	97.39%
CCCN1CCN(C(=O)Cc2nc(-c3ccco3)oc2C)CC1	1.326%
CO[C@H]1CCN(C2CCC2)[C@@H]2CN(Cc3ccncc3)C[C@H]12.O=C(O)C(F)(F)F.O=C(O)C(F)(F)F.O=C(O)C(F)(F)F	1.676%
O=C(c1ccco1)N1CCO[C@@H]2CNC[C@@H]21	105.9%
CC(C)N(C)C(=O)C1CCC2(CCNCC2)O1.Cl (configuration not stated)	-5.93%

Structure (SMILES)	Percent Effect
O=C(c1ccc2c(c1)OCO2)N1CCC(C(=O)O)(c2ccccc2)CC1	117.1%
Cc1nc(CN2CCN(C(=O)Cc3cccc(Cl)c3)CC2)no1	6.745%
CN1CCN([C@H]2COC[C@@H]3CN(Cc4cccnc4)C[C@@H]32)CC1	3.012%
NCC1(c2cccc(C(F)(F)F)c2)CCC1	15.34%
Cc1ccc2c(n1)N(C)CCN(CCN1CCCC1)C2.O=C(O)C(F)(F)F.O=C(O)C(F)(F)F.O=C(O)C(F)(F)F	31.59%
CCCOc1ccc(C2SCC(=O)Nc3c2c(=O)[nH]n3C(C)C)cc1 (configuration not stated)	107.1%
CC(C)=CCN1C(=O)[C@H]2CC[C@@H]1CN(Cc1cccnc1N)C2	18.56%
COc1cccc(CC(C)NC(=O)NCCNC(C)=O)c1 (configuration not stated)	-2.176%
Cc1nn(C)c2nc(N3CCCCC3c3cccnc3)sc12 (configuration not stated)	116.8%
CN(C)CCN1CCCC12CCCN(C(=O)c1cccnc1)C2.O=C(O)C(F)(F)F.O=C(O)C(F)(F)F (configuration not stated)	118%
CS(=O)(=O)N1CCOCC2(CN(Cc3ccccn3)CCO2)C1.O=C(O)C(F)(F)F.O=C(O)C(F)(F)F (configuration not stated)	-5.644%
O=C(c1ncccn1)N1C[C@@H]2CN(CC3CC3)CCO[C@@H]2C1	-1.954%
O=C(O)C(F)(F)F.O=C(O)C(F)(F)F.O=C(O)C(F)(F)F.c1ccc(CN2CCCC3(CCN(Cc4cccs4)C3)C2)nc1 (configuration not stated)	118.7%
c1ccc(CNc2ncc(CN3CC[C@H]4CC[C@@H](C3)N4)cn2)cc1	-14.93%
COc1cc(CNCC(O)c2ccc(F)c(F)c2)cc2c1OCO2 (configuration not stated)	-3.918%
O=C(C[C@@H]1COC[C@H]2CN(CC3CC3)C[C@@H]12)NCc1cccnc1.O=C(O)C(F)(F)F.O=C(O)C(F)(F)F	86.58%
Cc1oc(-c2ccco2)nc1CC(=O)N1CCN(C2CCC2)CC1	0.04228%
Cc1nc(O)cc(CN2CC=C(c3cnn(C(C)(C)C)c3)CC2)n1	6.105%
Fc1cnc(N2CCCC3(CCN(Cc4ccsc4)C3)C2)nc1.O=C(O)C(F)(F)F.O=C(O)C(F)(F)F (configuration not stated)	-8.586%
Cn1nc(-c2cccs2)cc1[C@H]1CN2CC[C@H]1C[C@@H]2CNS(C)(=O)=O	-2.456%
CC(C)C(NC(=O)c1ccccc1F)C(=O)N1CCC2(CC1)OCCO2 (configuration not stated)	-11.28%
